Experiment [1] in a line: qHTS assay to identify small molecule agonists of the TGF-beta/Smad signaling pathway (AID 1346859; active = well fitted activation curve with a large enough effect in the signal ratio in the repeat runs, not every such curve was filed as active; the % refers to the signal ratio; also: series mostly up to about 77 µM). In outline: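 Screening used HEK 293T SBE-bla cells at 4,000/well. Test agents: 5 hr, 37 C. Detection: FRET substrate, 2 hr RT, then excitation 405 nm with emissions at 460 and 530 nm.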
Experiment [2] concerns the target Thyrotropin-releasing hormone receptor (Homo sapiens) (UniProt P34981). In words: qHTS assay to identify small molecule antagonists of the thyrotropin-releasing hormone receptor (TRHR) signaling pathway (AID 1346877; active = well fitted inhibition curve with a large enough effect in the repeat runs, not every such curve was filed as active; also: series mostly up to about 51 µM). In outline: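 Human TRHR in HEK293 cells; inhibition of the intracellular calcium rise triggered by 1 nM TRH was followed by fluorescence over 3 min. Compounds were run at 15 concentrations, three replicates each.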

The target is the same in experiment [3]. In words: qHTS assay to identify small molecule agonists of the thyrotropin-releasing hormone receptor (TRHR) signaling pathway (AID 1346891; calls by dose curve; also: series mostly up to about 58 µM). In outline:
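Readout was intracellular calcium fluorescence in TRHR-Hek293 cells. Cells were incubated 18 h, dye-loaded 2 h at 37 °C, and treated with compound in agonist mode.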
For orientation: In qHTS, concentration-response curves come from the screen itself.

A short description of experiment [4]: Human pregnane X receptor (PXR) small molecule agonists, qHTS cell viability counter screen (AID 1346977). Also: nearly all actives have a fitted effect of over 50% in size. In outline: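 In each well, the PXR reporter HepG2 line was checked for viability: CellTiter-Fluor reagent added 23hr post-dosing, fluorescence read after 1hr incubation at 37C.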
Experiment [5] can be described thus: Caspase-3/7 induction in HepG2 cells by small molecules, qHTS assay (AID 1346978). Also: nearly all actives have a fitted effect of over 15% in size. In outline:
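Caspase-3/7 induction was measured by Caspase-Glo 3/7 luminescence (30 min, room temperature) after a 17 hr compound exposure of wild-type HepG2 cells seeded at 2,000 per well and pre-incubated 5 hr.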

The nature of experiment [6]: Caspase-3/7 induction in CHO-K1 cells by small molecules, qHTS cell viability counter screen (AID 1346979). Also: nearly all actives have a fitted effect of over 35% in size. In outline:
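Following a 5hr settling period, CHO-K1 cells at 1,500 per well received DMSO-dissolved compounds. Cell viability was quantified 16hr later by CellTiter-Fluor fluorescence, measured after 1hr with reagent at 37C.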

A short description of experiment [7]: Caspase-3/7 induction in CHO-K1 cells by small molecules, qHTS assay (AID 1346980). Also: nearly all actives have a fitted effect of over 15% in size. In outline: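 Luminescent Caspase-Glo 3/7 read (30min, room temperature) quantified apoptosis induction. Cells were wild-type CHO-K1, treated with compound for 17hr at 37 C and 5% CO2.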
Experiment [8] can be described thus: Caspase-3/7 induction in HepG2 cells by small molecules, qHTS cell viability counter screen (AID 1346981). Also: series mostly up to about 92 µM; nearly all actives have a fitted effect of over 30% in size. In outline: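 The parent HepG2 line is plated at 2,000 cells per well and rested 5 hr before compound pinning from DMSO stocks. Following a 16-hr treatment at 37 C, a fluorogenic live-cell substrate (CellTiter-Fluor) reports viability after 1 hr.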
Experiment [9] addresses Nuclear receptor subfamily 1 group I member 2 (Homo sapiens) (UniProt O75469). In words: Human pregnane X receptor (PXR) small molecule agonists, qHTS assay (AID 1346982). Also: nearly all actives have a fitted effect of over 35% in size. Also: potency is read from the fitted curve at half-maximal effect. In outline: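 After plating in 5% charcoal-stripped FBS and a 5 hr rest, PXR-Luc HepG2 cells received compounds in DMSO. Following 24 hr at 37 C, ONE-Glo was added and light output read.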
The target of experiment [10] is Cytochrome P450 2D6 (Homo sapiens) (UniProt P10635). As to the kind of experiment: Cytochrome P450 Family 2 Subfamily D Member 6 (CYP2D6) small molecule antagonists: luciferase reporter qHTS assay (AID 1671196). Also: nearly all actives have a fitted effect of over 50% in size. Also: potency is read from the fitted curve at half-maximal effect. In outline: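 Quantitative HTS of Tox21 chemicals against CYP2D6 using a luminescent proluciferin substrate. After NADPH addition, 1 h room-temperature reaction; luminescence recorded 20 min post detection reagent.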
For orientation: A reporter such as luciferase makes a cellular process visible.

In experiment [11] the target is Cytochrome P450 1A2 (Homo sapiens) (UniProt P05177). As to the kind of experiment: Cytochrome P450 Family 1 Subfamily A Member 2 (CYP1A2) small molecule antagonists: luciferase reporter qHTS assay (AID 1671199). Also: nearly all actives have a fitted effect of over 50% in size. Also: potency is read from the fitted curve at half-maximal effect. In outline: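 Quantitative high-throughput format using the P450-Glo CYP1A2 system. Reaction initiated by NADPH regeneration solution, 1 h at room temperature, then stopped with detection reagent; luminescence measured 20 min later.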

Experiment [12] deals with Voltage-gated inwardly rectifying potassium channel KCNH2 (Homo sapiens) (UniProt Q12809). As to the kind of experiment: Human Ether-a-go-go-Related Gene (hERG) channel small molecule antagonists: fluorescence cell-based qHTS assay (AID 1671200).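 Also: hERG-expressing U2OS cells given a thallium stimulus after FluxOR II dye loading; series mostly up to about 77 µM; nearly all actives have a fitted effect of over 50% in size.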 In outline: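 In this thallium-flux screen, overnight-cultured U2OS cells bearing the channel are dye-loaded in darkness for an hour, rested 10 min at room temperature, and then monitored kinetically at 480/540 nm for two minutes post-stimulus.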
For orientation: Block of hERG is tested as a sign of cardiac risk.

Experiment [13] deals with Cytochrome P450 3A4 (Homo sapiens) (UniProt P08684). As to the kind of experiment: Cytochrome P450 Family 3 Subfamily A Member 4 (CYP3A4) small molecule antagonists: luciferase reporter qHTS assay (AID 1671201). Also: nearly all actives have a fitted effect of over 50% in size. Also: potency is read from the fitted curve at half-maximal effect. In outline:
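CYP3A4 activity was followed with a P450-Glo proluciferin substrate. Test compounds in DMSO were preincubated 10 min; NADPH regeneration then ran 1 h, and light output was read 20 min after detection reagent.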

Experiment [14] concerns the target Cytochrome P450 2C19 (Homo sapiens) (UniProt P33261). In words: Cytochrome P450 Family 2 Subfamily C Member 19 (CYP2C19) small molecule antagonists: luciferase reporter qHTS assay (AID 1671197). Also: nearly all actives have a fitted effect of over 65% in size. Also: potency is read from the fitted curve at half-maximal effect. In outline: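 Light output is proportional to CYP2C19 activity: proluciferin substrate is converted to luciferin, then detected by a luciferin detection reagent that also stops the 1 h, 37C NADPH-driven reaction. Ketoconazole serves as positive control.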

In experiment [15] the target is Cytochrome P450 2C9 (Homo sapiens) (UniProt P11712). As to the kind of experiment: Cytochrome P450 Family 2 Subfamily C Member 9 (CYP2C9) small molecule antagonists: luciferase reporter qHTS assay (AID 1671198). Also: nearly all actives have a fitted effect of over 50% in size. Also: potency is read from the fitted curve at half-maximal effect. In outline:
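Enzyme-substrate mix preincubated with compound 10 min at room temperature; reaction started with NADPH regeneration solution, 1 h 37C. Luminescent luciferin product read after 20 min detection reagent.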

Experiment [16] has as its target Nuclear receptor subfamily 1 group I member 2 (Rattus norvegicus) (UniProt Q9R1A7). In words: Rat pregnane X receptor (rPXR) activation by small molecules, qHTS assay (AID 1346983). Also: nearly all actives have a fitted effect of over 20% in size. The note with it: rPXR luciferase reporter cells, One-Glo luminescence, 24 h; max activation: active compounds read high. In outline: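 Luminescent readout (One-Glo luciferase, 30 min room temperature) followed 24 hr compound treatment at 37 C of rPXR cells plated 2,000 per well and preincubated 5hr; qHTS format with compounds delivered in DMSO.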

The target of experiment [17] is Nuclear receptor subfamily 1 group I member 2 (Homo sapiens) (UniProt O75469). As to the kind of experiment: CYP3A4 induction through human pregnane X receptor (PXR) by small molecules, qHTS assay (AID 1346984). Also: nearly all actives have a fitted effect of over 40% in size. In outline: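 Human PXR activation is tracked via CYP3A4 promoter-luciferase in DPX-2 (HepG2) cells. Compounds treat cells for 24hr at 37C, and luminescence is read after One-Glo.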

Experiment [18] has the same target. As to the kind of experiment: Human pregnane X receptor (PXR) activation by small molecules, qHTS assay (AID 1346985). Also: nearly all actives have a fitted effect of over 40% in size. In outline:
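DPX-2 cells (HepG2 co-transfected with a PXR response element and a CYP3A4-promoter luciferase construct) were seeded at 2,000 per well, rested 5 hr at 37C, then exposed to DMSO-dissolved compounds for 24 hr. Activation was read as luciferase luminescence.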

A number with no mark means an inactive call. Results filed as inconclusive are left out. Calls of active or inactive are those of the source. Unless noted, calls follow the shape of the dose curve; as a rule, active = well fitted curve in the direction sought with a large enough effect in the repeat runs; inconclusive = weak or mixed curves; inactive = no such curve, though single readings can be large; an effect the other way counts as inactive or inconclusive.
% is scaled to controls: 0 for no effect and ±100 for the full control effect.

Chain of Cytochrome P450 2C9 (Homo sapiens) (P11712 whole entry, looked up): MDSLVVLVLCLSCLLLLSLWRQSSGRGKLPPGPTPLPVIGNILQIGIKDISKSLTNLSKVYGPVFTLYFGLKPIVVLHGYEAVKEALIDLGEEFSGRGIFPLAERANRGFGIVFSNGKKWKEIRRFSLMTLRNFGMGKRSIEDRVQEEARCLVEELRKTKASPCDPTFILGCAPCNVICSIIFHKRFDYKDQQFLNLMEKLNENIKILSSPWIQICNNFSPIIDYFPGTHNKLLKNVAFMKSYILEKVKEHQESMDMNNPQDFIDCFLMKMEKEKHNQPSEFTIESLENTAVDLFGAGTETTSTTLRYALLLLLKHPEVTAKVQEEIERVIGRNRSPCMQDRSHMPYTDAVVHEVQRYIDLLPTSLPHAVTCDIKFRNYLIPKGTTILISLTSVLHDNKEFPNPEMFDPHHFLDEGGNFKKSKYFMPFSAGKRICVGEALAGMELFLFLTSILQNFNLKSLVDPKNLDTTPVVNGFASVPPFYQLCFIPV
Chain of Cytochrome P450 1A2 (Homo sapiens) (P05177 whole entry, looked up): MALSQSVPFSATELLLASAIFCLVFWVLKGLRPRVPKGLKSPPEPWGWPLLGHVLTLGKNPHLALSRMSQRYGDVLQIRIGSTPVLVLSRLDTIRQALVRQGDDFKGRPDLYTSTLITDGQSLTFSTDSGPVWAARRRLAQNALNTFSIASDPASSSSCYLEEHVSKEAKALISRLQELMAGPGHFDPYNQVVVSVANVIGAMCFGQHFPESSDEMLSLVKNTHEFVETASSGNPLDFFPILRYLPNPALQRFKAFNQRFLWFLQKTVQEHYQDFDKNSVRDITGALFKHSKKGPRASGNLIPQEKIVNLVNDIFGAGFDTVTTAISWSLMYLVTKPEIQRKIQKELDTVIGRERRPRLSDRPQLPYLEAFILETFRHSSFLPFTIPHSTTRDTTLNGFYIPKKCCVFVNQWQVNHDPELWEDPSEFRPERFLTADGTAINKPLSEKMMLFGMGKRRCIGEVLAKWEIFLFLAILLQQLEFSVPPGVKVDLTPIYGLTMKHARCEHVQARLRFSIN
Chain of Nuclear receptor subfamily 1 group I member 2 (Homo sapiens) (O75469 whole entry, looked up): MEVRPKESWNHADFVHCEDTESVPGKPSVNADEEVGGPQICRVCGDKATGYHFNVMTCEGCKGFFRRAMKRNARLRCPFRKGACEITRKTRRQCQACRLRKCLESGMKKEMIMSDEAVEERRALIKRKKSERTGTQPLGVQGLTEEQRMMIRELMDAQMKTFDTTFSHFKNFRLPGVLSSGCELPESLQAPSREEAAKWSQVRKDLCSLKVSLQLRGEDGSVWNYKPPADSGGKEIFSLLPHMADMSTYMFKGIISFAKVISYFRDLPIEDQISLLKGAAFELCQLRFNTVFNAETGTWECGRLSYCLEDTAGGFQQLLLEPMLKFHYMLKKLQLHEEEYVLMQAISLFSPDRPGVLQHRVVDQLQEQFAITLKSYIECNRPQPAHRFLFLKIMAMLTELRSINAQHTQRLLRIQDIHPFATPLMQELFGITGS
Chain of Cytochrome P450 3A4 (Homo sapiens) (P08684 whole entry, looked up): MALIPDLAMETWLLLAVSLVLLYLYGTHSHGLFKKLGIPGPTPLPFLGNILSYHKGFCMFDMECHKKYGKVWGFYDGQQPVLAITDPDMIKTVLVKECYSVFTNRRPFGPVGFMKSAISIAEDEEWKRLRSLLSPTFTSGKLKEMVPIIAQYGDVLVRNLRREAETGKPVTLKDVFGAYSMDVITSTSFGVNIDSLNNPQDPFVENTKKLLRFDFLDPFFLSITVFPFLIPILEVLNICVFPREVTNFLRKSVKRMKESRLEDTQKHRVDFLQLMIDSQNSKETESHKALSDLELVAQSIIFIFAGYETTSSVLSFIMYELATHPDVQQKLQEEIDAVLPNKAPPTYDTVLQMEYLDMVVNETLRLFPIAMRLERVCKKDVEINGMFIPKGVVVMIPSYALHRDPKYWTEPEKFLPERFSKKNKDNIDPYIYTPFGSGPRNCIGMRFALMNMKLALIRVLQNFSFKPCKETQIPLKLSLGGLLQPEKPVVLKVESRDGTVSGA
Chain of Cytochrome P450 2D6 (Homo sapiens) (P10635 whole entry, looked up): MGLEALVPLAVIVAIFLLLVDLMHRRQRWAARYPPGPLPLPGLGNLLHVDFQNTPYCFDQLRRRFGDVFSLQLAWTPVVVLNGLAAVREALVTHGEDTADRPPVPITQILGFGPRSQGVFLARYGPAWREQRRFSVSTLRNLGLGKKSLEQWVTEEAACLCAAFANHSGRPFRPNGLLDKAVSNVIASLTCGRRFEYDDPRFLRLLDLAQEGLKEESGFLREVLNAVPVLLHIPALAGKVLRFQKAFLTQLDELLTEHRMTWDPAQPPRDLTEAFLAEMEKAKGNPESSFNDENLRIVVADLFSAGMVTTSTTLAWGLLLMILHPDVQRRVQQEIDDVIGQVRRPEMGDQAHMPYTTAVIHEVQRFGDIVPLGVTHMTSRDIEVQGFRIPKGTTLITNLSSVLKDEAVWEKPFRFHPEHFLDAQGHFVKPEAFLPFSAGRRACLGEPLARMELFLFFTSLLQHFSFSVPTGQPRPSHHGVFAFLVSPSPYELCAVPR
Chain of Voltage-gated inwardly rectifying potassium channel KCNH2 (Homo sapiens) (Q12809 whole entry, looked up): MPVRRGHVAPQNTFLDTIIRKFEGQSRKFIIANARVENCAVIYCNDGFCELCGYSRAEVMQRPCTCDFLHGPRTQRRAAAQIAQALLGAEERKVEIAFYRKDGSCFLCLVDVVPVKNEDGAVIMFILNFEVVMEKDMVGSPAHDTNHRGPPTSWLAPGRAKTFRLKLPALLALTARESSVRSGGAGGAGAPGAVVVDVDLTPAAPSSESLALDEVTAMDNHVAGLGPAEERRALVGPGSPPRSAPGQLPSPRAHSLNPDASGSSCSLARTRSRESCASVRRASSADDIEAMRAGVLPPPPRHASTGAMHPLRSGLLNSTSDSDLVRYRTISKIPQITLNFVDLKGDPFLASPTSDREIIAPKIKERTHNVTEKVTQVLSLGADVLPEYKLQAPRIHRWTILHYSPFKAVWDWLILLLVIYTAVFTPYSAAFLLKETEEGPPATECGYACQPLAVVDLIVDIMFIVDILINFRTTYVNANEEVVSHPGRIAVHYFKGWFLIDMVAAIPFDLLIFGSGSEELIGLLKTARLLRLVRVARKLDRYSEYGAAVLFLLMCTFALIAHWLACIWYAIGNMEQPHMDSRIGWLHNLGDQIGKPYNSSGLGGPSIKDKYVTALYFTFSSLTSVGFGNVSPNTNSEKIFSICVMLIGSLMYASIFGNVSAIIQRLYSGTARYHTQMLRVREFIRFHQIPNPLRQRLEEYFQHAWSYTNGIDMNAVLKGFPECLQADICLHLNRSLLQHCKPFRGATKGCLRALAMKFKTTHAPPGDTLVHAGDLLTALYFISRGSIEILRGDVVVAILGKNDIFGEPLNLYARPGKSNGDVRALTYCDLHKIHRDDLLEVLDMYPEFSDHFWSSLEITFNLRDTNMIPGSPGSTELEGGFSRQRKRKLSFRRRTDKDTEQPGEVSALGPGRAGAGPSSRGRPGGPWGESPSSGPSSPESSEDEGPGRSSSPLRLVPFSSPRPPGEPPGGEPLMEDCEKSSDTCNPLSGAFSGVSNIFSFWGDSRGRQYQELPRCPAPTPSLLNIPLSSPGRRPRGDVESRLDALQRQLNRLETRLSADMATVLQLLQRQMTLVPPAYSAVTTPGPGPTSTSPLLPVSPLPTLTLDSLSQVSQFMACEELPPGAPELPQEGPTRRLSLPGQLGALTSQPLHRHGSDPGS
Chain of Thyrotropin-releasing hormone receptor (Homo sapiens) (P34981 whole entry, looked up): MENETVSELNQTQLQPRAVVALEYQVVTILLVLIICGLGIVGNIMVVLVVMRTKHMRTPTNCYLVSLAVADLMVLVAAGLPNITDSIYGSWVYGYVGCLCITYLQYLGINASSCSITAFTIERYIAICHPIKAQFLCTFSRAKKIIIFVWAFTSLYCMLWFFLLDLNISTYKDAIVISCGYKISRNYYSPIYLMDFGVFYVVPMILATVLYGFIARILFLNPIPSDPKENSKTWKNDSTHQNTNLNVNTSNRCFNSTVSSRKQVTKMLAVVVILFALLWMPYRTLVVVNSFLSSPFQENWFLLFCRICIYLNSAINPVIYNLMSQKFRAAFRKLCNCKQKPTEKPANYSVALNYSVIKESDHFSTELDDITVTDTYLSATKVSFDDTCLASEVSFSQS
Chain of Cytochrome P450 2C19 (Homo sapiens) (P33261 whole entry, looked up): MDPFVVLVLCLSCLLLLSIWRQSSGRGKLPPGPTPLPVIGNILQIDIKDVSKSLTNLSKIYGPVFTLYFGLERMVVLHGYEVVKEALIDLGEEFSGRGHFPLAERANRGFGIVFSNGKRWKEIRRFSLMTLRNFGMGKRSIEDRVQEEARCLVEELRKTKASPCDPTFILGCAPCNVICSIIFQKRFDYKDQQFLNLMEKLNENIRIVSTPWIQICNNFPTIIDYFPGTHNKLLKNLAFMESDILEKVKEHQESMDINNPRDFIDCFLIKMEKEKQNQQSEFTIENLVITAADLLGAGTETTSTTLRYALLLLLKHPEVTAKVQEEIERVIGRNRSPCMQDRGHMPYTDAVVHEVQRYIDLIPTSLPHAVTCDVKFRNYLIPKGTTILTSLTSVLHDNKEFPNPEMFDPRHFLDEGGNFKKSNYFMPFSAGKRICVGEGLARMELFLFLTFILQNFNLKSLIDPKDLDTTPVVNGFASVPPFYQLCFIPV
Chain of Nuclear receptor subfamily 1 group I member 2 (Rattus norvegicus) (Q9R1A7 whole entry, looked up): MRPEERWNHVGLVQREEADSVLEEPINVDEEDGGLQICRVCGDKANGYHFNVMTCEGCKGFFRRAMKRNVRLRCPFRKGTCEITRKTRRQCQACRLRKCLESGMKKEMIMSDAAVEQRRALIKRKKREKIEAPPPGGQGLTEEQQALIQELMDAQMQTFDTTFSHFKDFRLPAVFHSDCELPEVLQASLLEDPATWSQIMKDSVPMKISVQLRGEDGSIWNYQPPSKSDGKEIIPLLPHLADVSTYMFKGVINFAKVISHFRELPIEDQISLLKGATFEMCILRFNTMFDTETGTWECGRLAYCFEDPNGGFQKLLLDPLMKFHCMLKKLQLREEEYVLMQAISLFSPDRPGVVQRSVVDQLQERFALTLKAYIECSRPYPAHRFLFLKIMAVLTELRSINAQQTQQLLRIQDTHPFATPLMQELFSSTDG

Regarding `C/C=C/C(=O)CCCC`, the compound was called inactive in [1], in experiment [2], in [4], in experiment [5], in experiment [7] and in experiment [8]. The Potency entry in [3], in experiment [6], in experiment [9], in [10], in experiment [11] and in experiment [12] was “inactive” in each case. Moreover, the Potency in experiment [13] was 56.4 µM (active).
With `CSC(=O)c1cccc2nnsc12`, the call in experiment [1], in experiment [2], in experiment [4], in experiment [5] and in experiment [7] was inactive. In addition, the Potency result in [3], in experiment [6], in experiment [9], in experiment [12] and in [13] was “inactive” in each case. The Potency in experiment [10] is 35.6 µM (active); in experiment [14], 12.6 µM (active); in experiment [15], 7.96 µM (active); in experiment [11] it was 0.71 µM (active).
Turning to `C=CCCCCCCCCOC(C)=O`, the call in experiment [1], in [2], in experiment [4], in experiment [5], in experiment [7] and in experiment [8] was inactive. Moreover, the Potency entry in experiment [3], in experiment [6], in [9], in experiment [14], in experiment [15] and in experiment [13] was “inactive” throughout.
For the compound `CC(=O)Oc1ccc(C(C)=O)cc1`, the compound was classed as inactive in experiment [1], in experiment [2], in experiment [4], in experiment [5], in [7] and in experiment [8]. Moreover, the Potency result in experiment [3], in experiment [6], in experiment [9], in experiment [15], in experiment [12] and in [13] was “inactive” each time. Moreover, in experiment [11], the Potency is 33 µM (active).
For `CC(=O)/C=C/C=C1/C2CCC(C2)C1(C)C` (configuration not stated), the compound was called inactive in [1], in [2], in experiment [4], in experiment [5] and in experiment [7]. Moreover, the Potency result in experiment [3], in experiment [6] and in experiment [12] was “inactive” each time. For the same compound, the Potency in experiment [9] was 3.76 µM (active); in experiment [11], 21.9 µM (active).
As for `CCCCNCC`, the call in experiment [1], in experiment [2], in [4], in experiment [5], in experiment [7] and in [8] was inactive. In addition, the Potency entry in [3], in experiment [6], in experiment [12] and in experiment [13] was “inactive” each time. Further, the Potency is 27.2 µM (active) in [14] and 19.3 µM (active) in experiment [11].
As to `CCCCCCC(O)CO` (configuration not stated), the call in experiment [1], in experiment [2], in experiment [4], in experiment [5] and in experiment [7] was inactive. In addition, the Potency result in [3], in [6], in experiment [9], in experiment [10], in experiment [14] and in experiment [15] was “inactive” in each case. The Potency entry in experiment [11] and in [12] was “inactive” each time.
Take `CCCCCCCOC(C)=O`: the result in [1], in experiment [2], in experiment [4], in experiment [5], in experiment [7] and in experiment [8] was inactive. Moreover, the Potency entry in [3], in experiment [6], in [9], in experiment [14], in experiment [15] and in [11] was “inactive” each time. Further, the Potency result in experiment [12] and in experiment [13] was “inactive” each time.
As for `CCC(=O)OCCOc1ccccc1`, the compound was classed as inactive in experiment [1], in experiment [2], in experiment [4], in experiment [5], in [7] and in [8]. In addition, the Potency entry in experiment [3], in experiment [6], in experiment [15], in experiment [12] and in [13] was “inactive” each time.
As for `NCC1CCC(C(=O)Oc2ccc(CCC(=O)O)cc2)CC1` (configuration not stated), the compound was called inactive in experiment [1], in [2], in [4], in experiment [5], in experiment [7] and in experiment [17]. Also, the result in experiment [18] was inactive. The Potency result in experiment [3], in experiment [6], in [9], in experiment [14], in experiment [15] and in [11] was “inactive” each time. For the same compound, the Potency result in experiment [12] is “inactive”. For the same compound, the max activation in experiment [16] is -5.61%.

Source of the values: PubChem BioAssay (Tox21).
